Laboratory results as given in PubChem BioAssay (NCI).
The panel holds about 83,000 compounds, 20% with a hit somewhere; the sample as a whole holds those more often.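 Activity criterion: percent growth below 10, measured after cells in 96-well plates were exposed to a single compound concentration for 48 hours.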 Values without a mark were called inactive. Calls of active or inactive are those of the source.

Legend:
Assay in all cases: NCI-60 one-dose screen, 48 h (100 = growth as untreated, 0 = no growth, -100 = all killed)
Settings in all cases: 10 µM unless noted
T-47D breast = test system: T-47D breast
BT-549 breast = test system: BT-549 breast
MDA-MB-435 melanoma = test system: MDA-MB-435 melanoma
SW-620 colon = test system: SW-620 colon
MCF7 breast = test system: MCF7 breast
HCT-116 colon = test system: HCT-116 colon
HCC-2998 colon = test system: HCC-2998 colon
KM12 colon = test system: KM12 colon

| Structure (SMILES) | growth (T-47D breast) | growth (BT-549 breast) | growth (MDA-MB-435 melanoma) | growth (SW-620 colon) | growth (MCF7 breast) | growth (HCT-116 colon) | growth (HCC-2998 colon) | growth (KM12 colon) |
| --- | --- | --- | --- | --- | --- | --- | --- | --- |
| N#CC1=C(N)Oc2c(sc3c(F)cccc23)C1c1ccc([N+](=O)[O-])cc1 (stereo not drawn) | -3.63% (active) | -48.3% (active) | -28.7% (active) | -33.7% (active) | -18.1% (active) | -84.8% (active) | -40.8% (active) | -32.4% (active) |
| O=C1/C(=C/c2cccc(Br)c2)COc2ccc(O)cc21 | 19.6% | 47.7% | 25.1% | -21.2% (active) | 6.98% (active) | 6.67% (active) | 86.2% | 28% |
| O=C(/C=C/C12c3ccccc3C(c3ccccc31)C1C(=O)NC(=O)C12)c1ccc(I)cc1 (stereo not drawn) | 38.9% | 46.1% | 31.2% | 25% | 16.5% | 35.8% | 100% | 57.8% |
| O=C(O)CC(C(=O)O)/C(=C\c1ccccc1)c1ccccc1 (stereo not drawn) | 93.1% | 122% | 115% | 103% | 94.7% | 119% | 108% | 108% |
| COc1cc(N2C(=O)[C@H](Cl)C2c2ccc(SC)cc2)cc(OC)c1OC (stereo partly drawn) | 49.1% | -9.33% (active) | -26.3% (active) | 24.3% | 12.4% | -17.2% (active) | 7.52% (active) | 14.4% |
| COCCn1cc(-c2csc(-c3c[nH]c4ccccc34)n2)c2cccnc21 | 3.06% (active) | 21.8% | 2.9% (active) | 30.7% | 9.88% (active) | 16.6% | 42.1% | 15.6% |
| Oc1ccc(-c2nc3ccc4[nH]ncc4c3c3c2CCCC3)c(F)c1 | 33% | 13.9% | -23.3% (active) | 8.41% (active) | 26.8% | 4.73% (active) | 41.4% | 20% |
| Cn1c(=O)c2[nH]c(SC/C(=N/O)c3ccc(Br)cc3)nc2n(C)c1=O | 23.1% | 28.3% | 52% | 92.7% | 69.1% | 28.3% | 16.8% | 56.9% |
| CN(C)c1ccc(CNCCO)cc1 | 55.5% | 75.7% | – | 94.5% | 94% | 72.1% | 109% | 105% |
| Nc1c(Br)cc2c(c1Br)Cc1cc([N+](=O)[O-])ccc1-2 | 58.3% | 110% | – | 103% | 33.8% | 95.3% | 104% | 99.1% |
| COc1nc(/C=C\Nc2ccc3c(c2)OCCOCCOCCOCCO3)nc(OC)n1 | 87.5% | 92.9% | – | 94% | 93% | 95.2% | 98.2% | 101% |
| NS(=O)(=O)c1ccc(C(=O)N=Nc2c(O)[nH]c3ccc(Cl)cc23)cc1 | 97.2% | 98.8% | – | 100% | 89.2% | 99.4% | 114% | 102% |
| Cc1ccc(S(=O)(=O)c2nc(-c3ccccc3)oc2SCC(N)=O)cc1 | 76.3% | 106% | – | 104% | 96% | 85.7% | 105% | 97.9% |
| O=c1c2ccccc2n(C[C@H]2CO2)c2ccccc12 | 12.6% | -4.38% (active) | – | 0.352% (active) | -4.75% (active) | 2.21% (active) | -70% (active) | -16.4% (active) |
| COc1ccc(C/C(C)=C(\c2ccc(Cl)cc2)c2ccc(OCCN3CCCC3)cc2)cc1 | 56.6% | 85.5% | – | 75.2% | 35.7% | 78.9% | 75.6% | 72.1% |
| COc1ccc(C2C3=C(COC3=O)N(CCO)c3cc4c(cc32)OCO4)cc1OC (stereo not drawn) | 87.5% | 80.5% | 5.99% (active) | 61.6% | 64.3% | 68.6% | 74.5% | 62.4% |
| CN(C)/C(N)=N/N=C(\c1ccccc1)c1ccccn1 | 110% | 99.8% | – | 104% | 105% | 89.5% | 94.3% | 99.1% |

| Structure (SMILES) | growth (T-47D breast) | growth (BT-549 breast) | growth (MDA-MB-435 melanoma) | growth (SW-620 colon) | growth (MCF7 breast) | growth (HCT-116 colon) | growth (HCC-2998 colon) | growth (KM12 colon) |
| --- | --- | --- | --- | --- | --- | --- | --- | --- |
| CN1CC(c2ccc(Br)cc2)C(C(=O)c2ccc(Br)cc2)C12C(=O)Nc1ccccc12 (stereo not drawn) | 49.5% | 100% | 78.9% | 72% | 62.4% | 39.7% | 84.5% | 75% |
| C#CCOc1cccc(Nc2ncnc3cc(NC(=O)CCl)ccc23)c1 | -48.9% (active) | -55.4% (active) | – | -49.7% (active) | -15.9% (active) | -61.1% (active) | -67.2% (active) | -69.5% (active) |
| Nc1nc(C(=O)N/N=C/c2ccc(F)cc2)nn1-c1ccc(S(N)(=O)=O)cc1 | 99.3% | 114% | – | 99.2% | 98.8% | 101% | 107% | 96.7% |
| C=C[C@@]1(C)CC(=O)[C@@H](C(C)(C)c2cn(C)c3ccc(Br)cc23)C[C@@H]1O[Si](C)(C)C(C)(C)C | 89.6% | 111% | – | 97.3% | 80.1% | 89.7% | 109% | 100% |
| Cc1oc(-c2ccc(Cl)cc2)nc1C1=NN(C(=O)c2ccncc2)C(c2ccccc2)C1 (stereo not drawn) | 97% | 89.7% | – | 95.2% | 94% | 93.8% | 102% | 90.6% |
| Cc1cc(O)c(=O)cc2c1C[C@H]1CC(C)(C)/C=C/C[C@]3(C)Oc4cc(=O)c(O)cc(C)c4C[C@H]3C[C@H](O)[C@@]1(C)O2 | 2.08% (active) | 1.38% (active) | 18.1% | 13.8% | 2.97% (active) | 8.37% (active) | 32.4% | 16.1% |
| ClCCn1cnc2c(SCc3ccccc3)ncnc21 | 73.8% | 70.4% | – | 39.4% | 42.5% | 31.5% | 57.4% | 53.2% |
| CC1SC(c2ccccc2O)N(NC(=O)CCC(=O)c2nc3ncccc3[nH]2)C1=O (stereo not drawn) | 93.6% | 122% | – | 92.6% | 98.7% | 91.2% | 92.9% | 95.2% |
| Oc1nc(NCc2ccccc2)sc1/C=C1\C=Nc2ncccc21 | 63.6% | 42.7% | 74.2% | 44.5% | 42% | 24.3% | 102% | 55% |
| CN(C)CCCn1c2c(c3ccncc3c1=O)C(=O)c1ccccc1-2 | -12.3% (active) | 3.87% (active) | – | -28.1% (active) | 1.65% (active) | -18.7% (active) | 25.6% | -12.6% (active) |
| CN(C)c1ccc([C@@H](C(=O)Nc2cccc([N+](=O)[O-])c2)N(C(=O)c2cc3ccccc3[nH]2)c2cccc([N+](=O)[O-])c2)cc1 | 84% | 95.4% | – | 98.7% | 89.6% | 90.4% | 107% | 103% |
| Cc1ccc(-c2csc(NC(=O)CSc3nc(N)cc(N)n3)n2)cc1 | 19.6% | 52.1% | – | 93.6% | 50.6% | 41.8% | 86.8% | 77.5% |
| CC1(C)N=C(N)N=C(N)N1c1cc(Cl)ccc1Cl | 95.2% | 85.2% | – | 42.2% | 65.7% | 36.8% | 94.8% | 94% |
| CN1CCOCCN(C)Cc2ccc3ccc(cc3c2)CN(C)CCOCCN(C)Cc2ccc3ccc(cc3c2)C1 | 119% | 93.6% | – | 22.4% | 77.5% | 28.3% | 100% | 73.7% |
| C=C1SC(=Nc2ccccc2Cl)N(C(=O)c2sc3ccccc3c2Cl)C1(C)C | 34.7% | 85.2% | – | 68% | 21.2% | 54% | 72.9% | 29% |
| Cc1ccc2c(c1)sc1nc(-c3c[nH]c4ccccc34)c(Nc3ccccc3)n12 | 96% | 98.5% | – | 94.7% | 98.4% | 104% | 106% | 105% |
